Compound activity as filed in PubChem.
Mdm2 MdmX PPI – inhibitors of human Mdm2/MdmX interaction | 3% of 330,000 active | inhibition, % at 8 µM | SaOS-2 split-luciferase Mdm2/MdmX complementation, luminescence;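 active = inhibition of at least 50% at 8 µM in the primary screen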
Target sequence (O15151 whole entry, looked up): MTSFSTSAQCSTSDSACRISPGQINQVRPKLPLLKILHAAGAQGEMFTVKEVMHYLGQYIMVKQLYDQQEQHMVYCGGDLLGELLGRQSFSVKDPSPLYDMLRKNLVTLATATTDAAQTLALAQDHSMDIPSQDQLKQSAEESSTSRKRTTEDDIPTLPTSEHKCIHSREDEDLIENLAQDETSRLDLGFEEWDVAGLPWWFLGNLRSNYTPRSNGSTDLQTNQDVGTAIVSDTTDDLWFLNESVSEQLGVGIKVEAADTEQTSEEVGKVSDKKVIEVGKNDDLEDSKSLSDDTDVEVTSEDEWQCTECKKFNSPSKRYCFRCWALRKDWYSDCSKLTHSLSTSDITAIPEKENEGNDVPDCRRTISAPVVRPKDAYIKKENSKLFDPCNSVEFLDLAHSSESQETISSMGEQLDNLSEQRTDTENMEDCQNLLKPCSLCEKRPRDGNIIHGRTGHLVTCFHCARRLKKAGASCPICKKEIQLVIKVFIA
Target sequence (Q00987 whole entry, looked up): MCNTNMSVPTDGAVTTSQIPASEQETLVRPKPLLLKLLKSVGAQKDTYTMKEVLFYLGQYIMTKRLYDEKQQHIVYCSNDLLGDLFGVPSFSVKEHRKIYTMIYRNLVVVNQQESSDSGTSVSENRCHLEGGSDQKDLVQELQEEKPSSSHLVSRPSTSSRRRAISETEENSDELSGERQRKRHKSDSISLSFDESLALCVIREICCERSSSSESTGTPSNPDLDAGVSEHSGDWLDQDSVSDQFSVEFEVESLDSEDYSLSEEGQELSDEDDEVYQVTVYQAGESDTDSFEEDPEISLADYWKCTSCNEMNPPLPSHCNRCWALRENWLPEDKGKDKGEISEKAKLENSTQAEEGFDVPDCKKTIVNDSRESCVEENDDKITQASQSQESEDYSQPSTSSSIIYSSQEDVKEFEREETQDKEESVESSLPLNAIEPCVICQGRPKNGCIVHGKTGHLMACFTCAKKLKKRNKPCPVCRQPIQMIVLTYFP
Peg3 prom inh – reduces Peg3 promoter-driven luciferase expression in HeLa | HeLa PEG-Prom luciferase reporter, luminescence, overnight | inhibition, % at 20 µM | 1.7% of 360,000 active;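 active = inhibition of at least 50% at 20 µM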
LGR2 antag – Drosophila LGR2 receptor signaling inhibition; inhibition, % at 9.99 µM; 0.35% of 380,000 active; AID 720647; HEK293 LGR2, CRE-luciferase, bursicon-stimulated, 4 h;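 active = drop in luminescence signal, shown as inhibition above about 50% in the replicate tests, limit read from the data, passing the limit was not always enough; inconclusive = probably only some replicates passing the limit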;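 also: agonist challenge used bursicon conditioned medium at about half maximal strength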
HSP90 refold inh – inhibitors of HSP90 luciferase refolding in rabbit reticulocyte lysate; 0.91% of 290,000 active; inhibition, % at 5.6 µM; luciferase refolding luminescence, 3 h;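 active = inhibition above the screen-wide mean plus 3 SD, computed separately per campaign, cut at about 16% in these data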;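 also: inhibitors lower the luminescence because luciferase stays unfolded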
CF NFkB block – cystic fibrosis NF-kB activation inhibition. KKLEB NF-kB-GFP reporter, PAF-induced, GFP fluorescence overnight. inhibition, % at 5 µM. 0.86% of 360,000 active;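 active = at least 50% inhibition at 5 µM, scaled per plate between neutral and stimulator controls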;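 also: PAF is a Pseudomonas aeruginosa culture filtrate used as stimulus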
KKLEB tox – counter-screen for CF NF-kB inhibitors: cytotoxicity. 0.36% of 360,000 active. KKLEB CF airway cells viability, ATPlite luminescence, overnight; hits give low values; cells stimulated with P. aeruginosa culture filtrate. activity change (cytotoxicity), % at 5 µM. AID 602141;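 active = corrected activity change at or below -50% at 5 µM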
CF NFkB conf – confirmation of cystic fibrosis induced NF-kB inhibitors | shares compounds with CF NFkB block | KKLEB CF airway cells, PAF-induced NF-kB-GFP fluorescence, overnight | inhibition, % at 5 µM | 64% of 1,300 active; in the data active = inhibition above about 40%;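 also: stimulus PAF is a Pseudomonas aeruginosa filtrate and not platelet activating factor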
Numbers stand for hits; n = inactive; u = inconclusive; x = no result given. Rows were chosen to be rich in hits. Some 3.6% of all compounds tested hit in one or more screens of this group.

SMILES	Mdm2 MdmX PPI	Peg3 prom inh	LGR2 antag	HSP90 refold inh	CF NFkB block	KKLEB tox	CF NFkB conf
O=C(NC1CCCC(C(F)(F)F)C1)c1ccc([N+](=O)[O-])o1 (stereo unspecified)	n	71.3	n	x	92.4	n	53.3
O=C1CN(C(=O)Cn2ncc(Cl)c(Cl)c2=O)c2ccccc2N1	x	103	105	n	94	n	56
CC(=O)OC1CCC2(C)C(CCC3C4CC=C(C(C)=O)C4(C)OC(=O)CC32)C1 (stereo unspecified)	x	111	107	x	96	n	101
C/C(=N\NC(=O)COc1ccccc1-c1ccccc1)c1cccnc1	n	n	n	n	n	n	x
CC(=O)N1CCN(C(c2ccccc2)c2ccccc2)CC1	n	n	x	n	n	x	x
CC1(C)OC2CC3C4CCC5=CC(=O)C=CC5(C)C4(F)C(O)CC3(C)C2(C(=O)CO)O1 (stereo unspecified)	x	n	n	x	67	n	n
Cc1cc(C)nc(Sc2ncnc(N)c2[N+](=O)[O-])n1	n	n	n	n	63.0	n	63.1
CC(C)CC(NC(=O)CCC(=O)OCC(=O)[C@@]1(O)CCC2[C@@H]3CCC4=CC(=O)C=C[C@]4(C)C3[C@@H](O)C[C@@]21C)C(=O)O (stereo partly specified)	n	n	n	n	83.0	n	n
C[C@H](CO)N1C[C@H](C)[C@@H](CN(C)Cc2ccc(Oc3ccccc3)cc2)Oc2ccc(NC(=O)c3ccncc3)cc2C1=O	x	x	n	x	x	x	x
CCc1cc(-c2[nH]ncc2-c2ccc(OC)cc2)c(O)cc1O	n	55	n	n	76	n	81
Cc1noc(C)c1NC(=O)Nc1ccc2c(c1)C(=O)N([C@@H](C)CO)C[C@@H](C)[C@@H](CN(C)C(=O)Nc1ccccc1)OCCCC[C@@H](C)O2	x	x	n	x	x	x	x
C[C@@H]1CCCCO[C@H](CN(C)C(=O)Nc2ccccc2)[C@H](C)CN([C@@H](C)CO)C(=O)c2cc(NC(=O)c3ccncc3)ccc2O1	x	x	n	x	x	x	x
O=C(NNC(=S)Nc1cccc(C(F)(F)F)c1)c1cccc(Cl)c1	n	n	n	n	51	n	77
C[C@@H]1CN([C@H](C)CO)S(=O)(=O)c2ccc(Br)cc2O[C@@H]1CN(C)Cc1ccncc1	x	x	n	x	x	x	x
COc1nc(N/N=C/c2ccc(-c3cccc([N+](=O)[O-])c3)o2)nc(N2CCOCC2)n1	x	x	x	n	x	x	x
CC=Cc1ccc2n(c1=O)C[C@@H]1[C@@H](CO)[C@H](C(=O)NCC3CC3)[C@H]2N1C(=O)CC (mixture of isomers)	x	x	n	x	x	x	x
C=C(C(=O)c1ccccc1)C(NC(C)(C)C)c1ccccc1 (stereo unspecified)	x	104	101	x	50	n	n
CC(=O)Oc1ccccc1C(=O)C=Cc1cccc([N+](=O)[O-])c1	x	99.4	101.4	x	80.0	n	n
COc1ccc(OC)c(S(=O)(=O)NCC(c2ccco2)S(=O)(=O)c2ccccc2)c1 (stereo unspecified)	n	n	n	x	50	n	n
Cc1cccc2c1NC(=O)/C2=C\C(=O)c1cccs1	n	74	x	n	74	n	47
O=C(Nc1nnc(CC2=CCCCC2)s1)Nc1ccccc1F	n	x	x	n	x	x	x
CCCCCCSc1cc(-c2nc3ccc(C)cn3c2NCc2ccccc2)ccc1OC	n	n	n	x	52.8	n	n
O=C(c1cc(-c2ccccc2)nc2ccccc12)N1N=C(C(F)F)CC1(O)C(F)F (stereo unspecified)	n	n	n	n	n	n	x
CC(=O)Nc1nonc1-c1nc2ccccc2n1CC1CC1	n	n	x	n	60	n	45
Cc1nnc(SC(C)C(=O)Nc2ncc(Cl)cc2Cl)n1Cc1ccccc1 (stereo unspecified)	n	n	x	n	n	n	x
SMILES	Mdm2 MdmX PPI	Peg3 prom inh	LGR2 antag	HSP90 refold inh	CF NFkB block	KKLEB tox	CF NFkB conf
O=C(Oc1cc(=O)oc2ccccc12)c1ccccc1	n	n	n	n	n	n	x
C=C1C(=O)O[C@@H]2[C@H]1CC[C@H](C)[C@]1(O)CCC(=O)[C@@]21C	n	n	n	n	54	n	78
O=C(Cn1cc(/C=C\[N+](=O)[O-])c2ccccc21)Nc1ccccc1	n	92	67	n	54	n	n
C[C@H](CO)N1C[C@H](C)[C@@H](CN(C)S(=O)(=O)c2ccc(F)cc2)Oc2c(NS(=O)(=O)c3cccs3)cccc2C1=O	x	x	n	x	x	x	x
COCc1cc(C)nc(SCC(=O)Nc2cccc(C)c2C)c1C#N	n	n	n	n	n	n	x
O=c1oc2ccc(Br)cc2cc1S(=O)(=O)c1ccc(F)cc1	n	50	x	n	58	n	n
OCCNc1ncnc2c1c(-c1ccccc1)c(-c1ccccc1)n2Cc1ccco1	n	n	x	n	n	n	x
CC(=O)c1ccc(Nc2ncnc3ccc(Br)cc23)cc1	x	n	x	x	60	n	46
CCn1c2ccccc2c2cc(/C=N/O)ccc21	n	n	n	n	72	n	62
O=C(C=Cc1ccccc1)CC(c1ccccc1)N1CCOCC1 (stereo unspecified)	x	108.3	n	x	93.7	n	n
CN1[C@@H]2Cn3c(ccc(C4=CCCC4)c3=O)[C@H]1[C@@H](C(=O)NC1Cc3ccccc3C1)[C@@H]2CO	x	x	n	x	x	x	x
O=c1[nH]c(CSc2nc3ccccc3s2)nc2ccccc12	n	n	n	n	n	n	x
CC(C)c1nc2n[nH]c(N)c2c2c1CCCC2	n	n	x	n	50	n	n
CC(C)C(=O)N1CCN(c2ccc(NC(=O)c3ccc([N+](=O)[O-])o3)cc2Cl)CC1	x	108.8	n	n	69.3	n	n
C[C@@H]1CCCCO[C@H](CN(C)S(=O)(=O)c2cccs2)[C@@H](C)CN([C@H](C)CO)C(=O)c2cc(NC(=O)CCCN(C)C)ccc2O1	x	x	n	x	x	x	x
O=C(CN1C(=O)NC2(CCCCC2)C1=O)Nc1cccc(Cl)c1Cl	n	n	n	x	n	n	x
CC(=O)N1N=C(c2ccco2)CC1c1cccs1 (stereo unspecified)	n	n	x	n	n	n	x
O=[N+]([O-])c1cccc(-c2ccc(/C=N/Nc3nc(N4CCCCC4)nc(N4CCCCC4)n3)o2)c1	n	69	n	n	55	n	n
COc1ccc(NC(=O)Nc2cccc3c2O[C@@H](CN(C)S(=O)(=O)c2ccccc2)[C@@H](C)CN([C@H](C)CO)C3=O)cc1	x	x	n	x	x	x	x
COc1ccc(COC(=O)C2=C(C)NC(=O)NC2c2ccc(OC)cc2)cc1 (stereo unspecified)	n	n	n	n	52.8	n	51.2
C[C@@H]1CN([C@H](C)CO)C(=O)c2cc(NC(=O)Cc3cn(C)c4ccccc34)ccc2O[C@H]1CN(C)C(=O)Nc1ccc(C(F)(F)F)cc1	x	x	n	x	x	x	x
Cc1c(Cl)cccc1NC(=O)CSc1nc2ncc(Cl)cc2[nH]1	n	n	n	n	62	n	51
COc1ccc2c(=O)cc(-c3ccncc3)oc2c1OC	x	89	n	x	59	n	77
CC(=O)N(CC(C)C(=O)O)c1c(I)cc(I)c(N)c1I (stereo unspecified)	n	n	n	x	64	n	n
C=CCN(CC=C)c1ncnc2[nH]ncc12	x	n	n	x	65	n	63
CN(C)CCCNC(=O)C[C@@H]1CC[C@H](NC(=O)c2ccccc2F)[C@@H](CO)O1	x	x	n	x	x	x	x
CC(C)NC(=O)Nc1ccc2c(c1)CC(=O)N([C@H](C)CO)C[C@H](C)[C@@H](CN(C)Cc1ccc(Oc3ccccc3)cc1)O2	x	x	n	x	x	x	x
Cc1cc(CN2CCCCC2)oc1C(=O)O	n	n	n	n	n	n	x
Cc1ccc(S(=O)(=O)c2c(C(=O)c3ccccc3)cnc3cc4c(cc23)OCCO4)cc1	n	n	x	n	51	n	n
